# The sample as a whole holds a higher share of hits than the screen did.
# SARS PLpro yeast – SARS-CoV PLP inhibition in yeast; S. cerevisiae expressing SARS-CoV PLpro, growth rescue; Potency, µM (titrated, usually from 32.9 µM), without a hit: top-dose activity, positive = growth rescue, most hits filed as activators; hit rate 0.19% among 330,000; AID 485353; calls by dose curve; further: potency means the concentration at half of the fitted maximal effect; 0% is about no effect; nearly all actives have a fitted effect of over 55% in size
# Cycloheximide cs – affects cycloheximide protein synthesis inhibition readout, counter-screen | max response, % | cell reporter, cycloheximide protein synthesis inhibition counterscreen | hit rate 12% among 300,000; in the data active means max response mostly above about 13%, no sharp cut-off; inactive means mostly below about 14%; further: read at 38.3 µM for the half of the compounds with a filed dose; 0% is about no effect
# AmpC detergent – AmpC beta-lactamase inhibition with detergent present; Potency, µM (series often up to 114 µM), for the others: at the top dose activity change, negative = inhibition, usual class: inhibitors; hit rate 0.041% among 370,000; AID 485294; AmpC hydrolysis of nitrocefin, absorbance 480 nm, 0.01% Triton;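 further: potency means the concentration at half of the fitted maximal effect; 0% = no-compound wells and -100% = no-enzyme wells; nearly all actives have a fitted effect of over 25% in size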
# Target sequence (P00811 whole entry, looked up): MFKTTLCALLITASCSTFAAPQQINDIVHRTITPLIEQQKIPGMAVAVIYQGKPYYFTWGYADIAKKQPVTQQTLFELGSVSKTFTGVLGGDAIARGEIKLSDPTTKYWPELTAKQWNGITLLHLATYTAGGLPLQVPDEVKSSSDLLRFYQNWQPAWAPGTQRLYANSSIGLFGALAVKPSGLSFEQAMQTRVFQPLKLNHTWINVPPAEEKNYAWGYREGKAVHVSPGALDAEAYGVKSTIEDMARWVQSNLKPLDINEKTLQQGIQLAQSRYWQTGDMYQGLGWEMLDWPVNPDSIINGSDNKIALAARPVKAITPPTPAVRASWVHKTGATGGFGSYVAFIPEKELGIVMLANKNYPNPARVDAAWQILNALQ
#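 20 mM phosphate pH 7.0 + 0.01% (detergent screen) or 0.0001% Triton X-100; 5.3 nM AmpC reagent; cpd preinc 15 min RT; nitrocefin (800 uM stock) to start; A480 q20 s × 4 min; Activity was normalised to no-enzyme and no-compound control wells.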
# AMA1-RON2 inh – disrupts binding of P. falciparum AMA1 to RON2; AlphaScreen AMA1-biotinylated RON2 peptide binding; hit rate 0.2% among 360,000; Potency, µM (series often up to 58.2 µM), for inactives: top-dose activity change, negative = inhibition, hits mostly inhibitors;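 further: potency means the concentration at half of the fitted maximal effect; 0% = vehicle wells and -100% = peptide control; nearly all actives have a fitted effect of over 45% in size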
#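 AMA1 (3D7) with his tag at 25 nM final met compounds first, then biotinylated RON2 peptide at 25 nM; detection used donor plus acceptor beads, 10 µg/mL apiece, read by AlphaScreen after 30 min at room temperature.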
# AmpC inh no detg – blocks E. coli AmpC beta-lactamase in detergent-free assay. Potency, µM (series often up to 57.1 µM), for inactives: at the highest dose activity change, negative = inhibition, most hits filed as inhibitors. hit rate 0.52% among 330,000. AmpC nitrocefin hydrolysis, absorbance 480 nm, 0.0001% Triton. AID 485341;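 further: potency means the concentration at half of the fitted maximal effect; plate controls were no compound for no effect and no enzyme for full effect; nearly all actives have a fitted effect of over 20% in size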
#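 20 mM phosphate pH 7.0 + 0.01% (detergent screen) or 0.0001% Triton X-100; 5.3 nM AmpC reagent; cpd preinc 15 min RT; nitrocefin (800 uM stock) to start; A480 q20 s × 4 min; Activity was normalised to no-enzyme and no-compound control wells.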
# Shiga inhibitor – blocks Shiga toxin action in Vero cells; inhibition, % at 38.7 µM; hit rate 9.2% among 290,000; Vero cells, Shiga toxin protein synthesis inhibition reporter; AID 2315; in the data active means inhibition mostly above about 28%, no sharp cut-off; inactive means mostly below about 43%; further: 0% is about no effect
# * marks the source's active call; other numbers are inactive results; ? = inconclusive; . = no result given; + = active, no number; [ ] = remark or other dose. Unless noted, the call rests on the fitted dose curve; in most records, active means well fitted curve in the direction sought with a large enough effect; inconclusive means small, poorly fitted or top-dose-only effect, or another doubt; inactive means no such curve, though single readings can be large; an effect the other way counts as inactive or inconclusive.
SMILES,SARS PLpro yeast,Cycloheximide cs,AmpC detergent,AMA1-RON2 inh,AmpC inh no detg,Shiga inhibitor
CN1CCCN(C(=O)/C=C/c2ccc(Cl)cc2Cl)CC1,0%,25*,2%,5%,3%,28
CN1CCN(c2ccc(NC(=O)c3ccc(Cl)cc3Cl)cc2)CC1,1%,15*,-13%,-7%,-24%,.
Cc1ccc(C(=O)CSc2nnc(-c3ccccc3N)n2C)cc1,4%,65*,?,0%,3%,94*
C=CCn1c(SCC(=O)Nc2nnc(C)s2)nnc1C1CC1,1%,16*,2%,-23%,8%,-23
O=c1n(Cc2ccccc2)nc2n1-c1ccccc1SC2,-2%,28*,3%,13%,-30%,49*
Cc1ccc2cccc(OCC(=O)c3cc(C)n(Cc4ccco4)c3C)c2n1,2%,25*,4%,.,73%,101
COc1cc(/C=N/NC(=O)c2ccncc2)ccc1OC(=O)c1ccccc1Cl,-1%,-2,4%,8%,160%,19
O=C(COC(=O)C1CC1)Nc1ccc([N+](=O)[O-])cc1C(F)(F)F,-8%,.,2%,22%,-9%,.
Nc1ccccc1C#Cc1ccccc1,-8%,64*,-3%,5%,-20%,88*
CC(C)Cn1c(-c2ccco2)nc2c(c(=O)c3ccccc3n2C)c1=O,-10%,6,3%,.,-23%,10
Cc1nc(NC(=O)c2ccccc2)sc1-c1csc(Nc2cccc(F)c2)n1,-8%,13*,-8%,.,16µM*,62
Cc1nc(NC(=O)CCc2ccccc2)ccc1Br,-7%,32*,2%,-8%,-23%,137*
COc1cc(C2c3c(oc4cc(C)c(C)cc4c3=O)C(=O)N2c2cc(C)ccn2)ccc1O (centres undefined),-3%,1,-10%,-3%,-7%,-11
CCC(C)Nc1nc2c(c(=O)n(C)c(=O)n2C)n1C (centres undefined),0%,-1,-2%,-7%,-6%,-7
CCCNC(=O)c1ccc2c(=O)c(O)c(-c3cccc(Br)c3)[nH]c2c1,?,-4,-2%,103%,-45%,-6
O=C(Oc1ccccc1/C=C\C(=O)c1cc2ccccc2o1)c1ccccc1,7%,35*,0%,-11%,-38%,90*
NNC(=O)c1nc[nH]c1C(=O)Nc1ccccc1,5%,14*,1%,-25%,7%,22*
Fc1ccccc1NC(=S)NCCc1ccc(Cl)cc1,0%,53*,-3%,26%,-28%,74*
COc1ccc(N2CCN(c3nc4ccc(C)cn4c(=O)c3C=O)CC2)cc1,0%,3,2%,-8%,-2%[2.29 µM],33
CCn1cc(C(=O)N(C)Cc2ccccc2)c(=O)c2cc(S(=O)(=O)N3CCCCC3)ccc21,.,.,-2%,.,.,.
CC(C)[C@H](NC(=O)N1c2ccccc2NC(=O)[C@@H]1C(C)C)C(=O)N1CCC(C(=O)O)CC1,10%,8.9*,?,56%,2%,12
CNC(=O)c1[nH]cnc1C(=O)N[C@@H](Cc1ccccc1)C(=O)OC(C)(C)C,0%,0,5%,96%,59%,-12
Cc1ccc(Nc2nc(N)nc(CSc3nc(C)cc(C)n3)n2)cc1,.,3,-6%,8%,.,-5
COCCNC(=O)CSCc1c(F)cccc1Cl,1%,-2,4%,4%,-13%,-9
CN(c1ccccc1C(=O)NCC1CCCO1)S(C)(=O)=O (centres undefined),2%,-3,1%,-4%,0.16µM*,-2
SMILES,SARS PLpro yeast,Cycloheximide cs,AmpC detergent,AMA1-RON2 inh,AmpC inh no detg,Shiga inhibitor
Cc1ccc(C(=O)N/N=C\c2cccnc2)s1,2%,30*,2%,-5%,-6%,55*
CN1C(=O)C2(c3ccccc31)N(C)CC(c1ccccn1)C21SC(=S)N(Cc2ccco2)C1=O (centres undefined),-14%,32*,-4%,-25%,108%,27
O=C(c1cccc(F)c1)N1CCN(c2cccc(Cl)c2)CC1,-11%,-3,2%,11%,-1%,-22
Cc1ccc(-c2nc3cc(N)ccc3o2)cc1,-5%,25*,4%,-4%,5%,68*
O=C(N/N=C/c1c[nH]c2ccc(Br)cc12)c1ccc2c(c1)OCO2,-5%,1,-1%,1%,?,-7
CCc1c(C(=O)N/N=C/c2ccc(C)o2)csc1C,-66%,18*,-10%,33%,-58%,-1
CC1CCN(c2ccc(NC(=O)c3ccc(Br)o3)cc2)CC1,3%,28*,4%,10%,-14%,65*
COC(=O)c1ccc(OC)c(Cn2c(=O)n(-c3ccc(C)cc3)c(=O)c3c2cnn3C)c1,.,.,-6%,.,.,.
Cc1ccc(SCc2nc(N)nc(Nc3ccccc3C)n2)c(C)c1,-10%,17,1%,-1%,3%,47*
C/C(=N\NC(=O)C1(C)CC1(Br)Br)c1ccc(NC(=O)c2ccc(C)o2)cc1 (centres undefined),-2%,24*,-5%,-10%,-51%,54*
Cc1[nH]c2ccccc2c1C(=O)C(=O)Nc1ccc2c(c1)OCO2,4%,28*,4%,-2%,-26%,47*
CC1Cc2ccccc2N1C(=O)/C=C/c1cccc(F)c1 (centres undefined),-2%,45*,?,-9%,-20%[11.4 µM],87*
N#Cc1nc(COc2ccccc2F)oc1NCc1ccc(F)cc1,-4%,35*,-2%,-17%,-27%,64*
COc1ccc(-c2cc(-c3ccccc3)n[nH]2)c(O)c1,-3%,32*,1%,88%,-20%,82*
C[C@H](NC(=O)c1ccc(Cl)cc1)C(=O)OCn1nnc2ccccc2c1=O,8%,.,.,0%,-17%,.
CCC(CO)N=CC1=C(O)C(C(=O)c2ccccc2)CCC1=O (centres undefined),12%,-3,-15%,1%,-18%,2
Cn1c(NC(=O)/C=C/c2c(F)cccc2Cl)cc(=O)n(C)c1=O,-3%,1,11%,-18%,-13%,29
O=C(CSc1n[nH]c(=O)[nH]c1=O)Nc1ccc2c(c1)C(=O)c1ccccc1C2=O,-1%,27*,?,-6%,-42%,68*
Cc1cc(C)cc(NC(=S)NCc2cccs2)c1,-26%,-2,1%,-4%,-2%,26*
CC(/C=N/NC(=O)c1ccco1)=C\c1ccccc1,-12%,24*,7%,-7%,-30%,89*
CCCn1c(C)cc(C(=O)COC(=O)c2ccc(Cl)c(S(=O)(=O)N3CCCC3)c2)c1C,4%,31*,?,-19%,4%,142*
